Screening data from PubChem BioAssay.
Sampled rows, rich in hits. Any-hit rate of the full collection: about 3%.
12-LOX inh = Primary qHTS assay for inhibitors of human arachidonate 12S-lipoxygenase (ALOX12): Round 2; Potency, µM (highest dose often 108 µM), without a hit: at the highest dose activity change, negative = inhibition, actives largely listed as inhibitors; 1.1% of 580,000 active; purified 12hLO, xylenol orange hydroperoxide absorbance; Polyunsaturated fatty acid lipoxygenase ALOX12 (Homo sapiens), P18054
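Hydroperoxide product was detected by ferrous iron/xylenol orange as the 573 to 405 nm absorbance ratio. Arachidonic acid at 40 uM (final) was turned over for 30 min at room temperature by 150 nM human 12hLO, pH 7.0 Hepes buffer, after 15 min compound preincubation.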
KAT2A inh = qHTS Assay for Inhibitors of GCN5L2 | 0.21% of 390,000 active | GCN5L2 HAT assay, ThioGlo1 CoA-SH fluorescence | Histone acetyltransferase KAT2A (Homo sapiens), Q92830 | AID 504327, 2011 | Potency, µM (doses to about 58.9 µM), inactives show top-dose activity change, negative = inhibition, hits mostly inhibitors
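Fluorescence readout, Ex340nm/Em540nm: ThioGlo1 (50uM final) reacts with free CoA thiol released as 20nM GCN5L2 acetylates H3(1-25) peptide (75uM) using acetyl-CoA (70uM). Compound and enzyme sat 15 min beforehand; 20 min room-temperature reaction.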
PLK1 PBD block = qHTS for Inhibitors of PLK1-PDB (polo-like kinase 1 - polo-box domain): Primary Screen; Serine/threonine-protein kinase PLK1 (Homo sapiens), P53350; Plk1 PBD binding of FITC phosphopeptide, fluorescence polarization; Potency, µM, inactives show max response, negative = inhibition, actives largely listed as inhibitors; 2.8% of 360,000 active; AID 720504, 2013; further: series mostly up to about 57 µM; nearly all actives have a fitted effect of over 65% in size
Target sequence (P53350 whole entry, looked up, the tested form may be a part): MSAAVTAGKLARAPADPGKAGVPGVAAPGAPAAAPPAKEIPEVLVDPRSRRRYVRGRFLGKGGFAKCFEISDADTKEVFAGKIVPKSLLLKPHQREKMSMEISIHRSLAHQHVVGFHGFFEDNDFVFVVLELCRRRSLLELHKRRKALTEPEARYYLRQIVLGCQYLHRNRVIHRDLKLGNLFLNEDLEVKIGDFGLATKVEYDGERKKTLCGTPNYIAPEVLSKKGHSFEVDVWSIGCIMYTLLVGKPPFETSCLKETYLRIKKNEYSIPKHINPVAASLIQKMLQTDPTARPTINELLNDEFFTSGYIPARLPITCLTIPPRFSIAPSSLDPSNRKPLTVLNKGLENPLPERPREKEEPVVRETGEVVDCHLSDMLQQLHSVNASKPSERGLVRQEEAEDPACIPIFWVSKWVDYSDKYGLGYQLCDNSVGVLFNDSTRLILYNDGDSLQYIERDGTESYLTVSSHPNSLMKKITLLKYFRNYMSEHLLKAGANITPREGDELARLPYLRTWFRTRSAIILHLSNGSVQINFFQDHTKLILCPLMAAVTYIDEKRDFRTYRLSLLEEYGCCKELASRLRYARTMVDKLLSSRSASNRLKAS
VDR inh = Inhibitors of the vitamin D receptor (VDR): qHTS. Vitamin D3 receptor (Homo sapiens), P11473. VDR-SRC2-3 peptide fluorescence polarization, 2 h. Potency, µM, for the others: max response, negative = inhibition, actives largely listed as inhibitors. 0.93% of 400,000 active
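Fluorescence polarization assay of small-molecule disruption of VDR binding to coregulator peptide SRC2-3. Compounds and controls pin-transferred, then read after 2 h incubation at ambient room temperature.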
An asterisk follows results filed as active; ? = inconclusive; . = not tested or not shown. The call rests on the fitted dose curve; in most records, active means well fitted curve in the direction sought with a large enough effect; inconclusive means small, poorly fitted or top-dose-only effect, or another doubt; inactive means no such curve, though single readings can be large; an effect the other way counts as inactive or inconclusive. On the % scale 0 is the no-effect control and ±100 the full control effect; potency means the concentration at half of the fitted maximal effect.

SMILES | 12-LOX inh | KAT2A inh | PLK1 PBD block | VDR inh
Cc1ccc(NC(=O)CN2CCCC2c2ccc(F)cc2)cc1 (stereo not drawn) | 6.3% | . | . | .
CCn1c(SCc2ccc(Cl)c(Cl)c2)nnc1C(C)NC(=O)c1ccc(OC)cc1 (stereo not drawn) | -8.4% | -2.6% | 4.2% | -2.8%
COc1ccc(C(=S)N2CCN(c3ccccc3C)CC2)cc1OC | -29.7% | . | 23.8µM* | ?
Cc1ccc(NC(=S)c2ccncc2)c(C)c1 | -2.2% | -6.8% | -4.0% | 35.5µM*
CCNC(=S)N(CCc1c(C)[nH]c2ccc(C)cc12)Cc1cccnc1 | 30.6% | -19.7% | -7.3% | -5.6%
Cc1ccc(-c2nn(-c3ccccc3)cc2/C=C2\SC(=S)N(CC(=O)O)C2=O)cc1 | ? | ? | 29.9µM* | ?
Cc1ccccc1NC(=O)C(C)N(C)Cc1ccc2ccccc2c1 (stereo not drawn) | -60.9% | . | . | .
Cc1cc(C=O)c(C)n1-c1ccc(Cl)c(C(=O)O)c1 | ? | -15.5% | 10.6µM* | 8.5%
O=C1NC(=S)N/C1=C/c1cccc([N+](=O)[O-])c1 | -3.3% | -7.5% | -12.8% | -4.1%
O=C(/C=C/c1ccc2c(c1)OCO2)c1ccccn1 | ? | -9.1% | -2.6% | 79.4µM*
C=CCN1C(=O)/C(=C/c2ccsc2)SC1=S | 11.1% | -9.6% | -1.7% | -14.4%
O=c1[nH][nH]cc1C=Nc1ccc(Cl)cc1 | -1.4% | -3.2% | -1.5% | 12.1%
CNS(=O)(=O)c1cc(C(=O)O)ccc1OC | ? | -6.7% | 26.7µM* | ?
O=S(=O)(c1cccc(-c2n[nH]c(=S)n2-c2ccccc2Cl)c1)N1CCOCC1 | -7.3% | -1.3% | -22.5% | ?
COc1ccc(NC(=O)CSc2ccc3c4c(cccc24)C(=O)c2ccccc2-3)cc1 | -23.4% | 22.4µM* | ? | -3.0%
Cn1cnc([N+](=O)[O-])c1S(=O)(=O)Oc1ccc(Cl)cc1 | 1.1% | . | ? | 25.1µM*
C=CCn1c(SCC(=O)Nc2ccc(Br)cc2)nc(O)cc1=O | 3.16µM* | . | 3.0% | .
Cc1cccc(N2CCN(C(=O)Cc3cn(C)c4ccccc34)CC2)c1C | -40.8% | -2.5% | 11.9µM* | 20µM*
COCCN1C(=O)C(=O)/C(=C(/O)c2ccc(C)cc2)C1c1ccc(Cl)c(Cl)c1 (stereo not drawn) | -25.7% | . | . | .
O=C(/C=C/c1cccc(F)c1)NNC(=O)C1CCCCC1 | 25.8% | . | . | .
CCOc1ncccc1C(=O)NCc1ccc(C)cc1 | -0.5% | 4.0% | -10.7% | 2.7%
O=C(O)/C=C/C(=O)Nc1ccc(N2CCOCC2)cc1 | 31.6µM* | . | . | .
O=C(O)/C=C/c1ccc(-c2ccc(Br)cc2Cl)o1 | 7.94µM* | . | . | .
c1nc(NCc2ccc3c(c2)OCO3)c2cc(-c3ccc4c(c3)OCCO4)ccc2n1 | ? | -9.2% | . | -5.6%
CC(=O)Nc1ccc(S(=O)(=O)NCC(=O)NCCc2ccc(S(N)(=O)=O)cc2)cc1 | 10.1% | 1.4% | -11.5% | 10.6%
SMILES | 12-LOX inh | KAT2A inh | PLK1 PBD block | VDR inh
Cc1ccc2nc(-c3ccc(C)c(NC(=O)c4ccc([N+](=O)[O-])o4)c3)oc2c1 | -0.7% | . | . | .
CC(=O)Nc1ccc(NC(=O)c2cccc3c(Br)cccc23)cc1 | -12.2% | . | . | .
NC(=O)N/N=C/c1c(F)cccc1F | 21.8% | -5.8% | -6.7% | -15.4%
O=C1C=CC(=Nc2ccc3c(c2)Cc2cc(F)ccc2-3)O1 | ? | . | ? | 56.2µM*
CCOC(=O)C1CCCN(CC(=O)/C=C2/N(C)c3ccccc3C2(C)C)C1 (stereo not drawn) | ? | -6.6% | 1.6% | 15.8%
CC(C)n1c(SCC(=O)N2CCOCC2)nc2c1c(=O)n(C)c(=O)n2C | 9.9% | . | . | .
CC(CCc1ccccc1)NC(=O)c1ccc2c(Cl)c3c(nc2c1)CCC3 (stereo not drawn) | -37.1% | . | . | .
CCOc1ccccc1/C=N/NC(=O)c1cccc(S(=O)(=O)N(CC)CC)c1 | 8.5% | -0.6% | -0.5% | 10.2%
NC(=O)OC[C@H](O)COc1ccc(Cl)cc1 | . | 14.1µM* | . | -7.6%
Cc1oc2c(c1C(=O)N1CCN(C3CCCC3)CC1)CN(Cc1cccc(F)c1)CC2 | 8.91µM* | . | . | .
CCOC(=O)c1cccc(NS(=O)(=O)c2cc(-c3nn(CC)c(=O)c4c3CCCC4)ccc2C)c1 | 21.3% | . | . | .
CC1=C(/C=C/C(C)=C/C=C/C(C)=C\CO)C(C)(C)CCC1 | 16.9% | 18.2% | . | ?
COc1ccc(S(=O)(=O)Nc2c(C(=O)O)[nH]c3ccc(OC)cc23)c(OC)c1 | ? | -12.6% | 15µM* | -27.9%
COc1ccc(C2(C(=O)NC3CCCc4c3[nH]c3c(Cl)cccc43)CCOCC2)cc1 (stereo not drawn) | -15.0% | . | . | .
Oc1c(/C=C/C=C/C=Nc2ccccc2)sc(=S)n1Cc1ccccc1 | 12.6µM* | ? | ? | -9.1%
O=C(c1ccccc1)N(Cc1ccc2[nH]ccc2c1)C1CC1 | -1.4% | . | . | .
COc1ccc(NC(=S)N(Cc2ccc(Cl)cc2)Cc2ccc(C(=O)O)cc2)cc1Cl | ? | -2.2% | ? | -1.9%
Cc1ccc(CN(C(=O)COc2ccc(Cl)c(C)c2)C2CCS(=O)(=O)C2)o1 (stereo not drawn) | 0.0% | -2.9% | . | 0.7%
O=C(Nc1ccc2snnc2c1)Nc1cccc2ccccc12 | -20.3% | 2.0% | 29.9µM* | -10.7%
O=C(Cc1c[nH]c2ccccc12)NC(c1ccccc1)c1ccccc1 | 12.6% | . | . | .
O=C(COc1ncnc2ccccc12)N1CCN(S(=O)(=O)c2ccc(Cl)cc2)CC1 | 0.0% | -12.2% | 29.9µM* | -9.6%
CCOc1cc(C2NC(=O)CCC2[N+](=O)[O-])cc(Br)c1OC (stereo not drawn) | 0.0% | 2.0% | 26.7µM* | ?
Cc1ccc2nc(N3CC(C)OC(C)C3)nc(-c3ccccc3)c2c1 (stereo not drawn) | 23.5% | -4.6% | -0.7% | -9.3%
Cc1cc(NC(=O)CCCn2cnc([N+](=O)[O-])n2)no1 | 8.6% | -5.7% | 11.9µM* | ?
CC(Oc1ccc2ccc(=O)oc2c1)C(=O)NC(=O)NC1CCCCC1 (stereo not drawn) | -13.2% | . | . | .
SMILES | 12-LOX inh | KAT2A inh | PLK1 PBD block | VDR inh
CC(C)/C=N/NC(=O)c1ccc(Cl)cc1 | 0.6% | 2.9% | 26.7µM* | ?
Cc1cccc(N2C(=O)CC(Sc3ncn[nH]3)C2=O)c1 (stereo not drawn) | -0.2% | -9.9% | 26.7µM* | 7.9%
O=C(NCCN1CCOCC1)c1ccc2c(c1)N(Cc1ccccc1)CCS2 | -25.9% | -13.7% | 26.7µM* | ?
Cc1ccc(N2C(=O)C3CCCN3C2=S)cc1 (stereo not drawn) | ? | -13.2% | 13.4µM* | 14.1%
Cc1cc(C)n2nc(SCC(=O)c3cc(C)n(C4CCS(=O)(=O)C4)c3C)nc2n1 (stereo not drawn) | -13.4% | . | . | .
Cc1ccc(S(=O)(=O)/N=C2/NC(=O)/C(=C/c3ccccc3)S2)cc1 | 12.6µM* | -2.1% | ? | ?
CC(=O)Nc1ccc(SC(Sc2ccc(NC(C)=O)cc2)c2ccccc2)cc1 | -26.8% | . | 16.8µM* | -17.2%
O=C1C(=Cc2cn(-c3ccccc3)nc2-c2ccc(OCc3ccccc3F)cc2)SC(=S)N1CCS(=O)(=O)O | ? | . | 9.47µM* | .
CCn1cc(C#N)c(=O)n(Cc2nnc(-c3ccccc3)o2)c1=O | 7.1% | . | . | .
CCOC(=O)Cc1ccc(NC(=O)NC(C)C(=O)N2CCc3ccccc32)cc1 (stereo not drawn) | -12.3% | . | . | .
Cc1c(C(=O)N2CCOCC2)c(S(=O)(=O)Nc2ccc(Br)cc2F)c(C)n1C | ? | -2.6% | 26.7µM* | ?
COc1ccc(-c2nc(CSCC(=O)NCC(OC)OC)c(C)o2)cc1OC | 34.2% | . | . | .
